The panel holds about 83,000 compounds, 20% with a hit somewhere; the sample as a whole holds those more often.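 Step 1: grow cells in 96-well plates. Step 2: add test compound at a single concentration. Step 3: incubate 48 h. Step 4: record percent growth.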 Values without a mark were called inactive. Calls of active or inactive are those of the source. Rule for the calls: active = growth percent below 10; inactive = the rest.

Holding throughout (assay): NCI-60 one-dose screen, 48 h (100 = growth as untreated, 0 = no growth, -100 = all killed)
Holding throughout (conditions): 10 µM unless noted

The subject of assay [1] is NCI-H23 lung.
Assay [2] has as its system NCI-H226 lung.
Assay [3] deals with NCI-H322M lung.
The subject of assay [4] is HOP-62 NSCLC.
For assay [5], the system named is NCI-H460 lung.
Assay [6] deals with HOP-92 NSCLC.
For assay [7], the system named is NCI-H522 lung.
Assay [8] deals with A549/ATCC NSCLC.
For assay [9], the system named is 786-0 renal.
Assay [10] relates to COLO 205 colon.
Assay [11] has as its system DU-145 prostate.
The test system of assay [12] is K-562 leukemia.
For assay [13], the system named is MALME-3M melanoma.
The test system of assay [14] is MDA-MB-231 breast.
The subject of assay [15] is RXF 393 renal.
Assay [16] has as its system SF-268 CNS.
Assay [17] deals with SF-295 CNS.
Assay [18] relates to SF-539 CNS.
Assay [19] relates to UACC-257 melanoma.
Assay [20] deals with M14 melanoma.

In the case of `OCCNc1nc(NCCO)nc(Nc2ccc(C3=NN(c4cc(Cl)cc(Cl)c4)C(c4ccc(Cl)cc4)C3)cc2)n1` (stereo not given), the growth was 29.1% in assay [1]; 109% in assay [2]; 14.6% in assay [3]; 15.9% in assay [4]; -22.7% (active) in assay [5]; 60.7% in assay [6]. The growth was 58.9% in [7]; 2.31% (active) in assay [8]; -19.6% (active) in assay [9]; 7.12% (active) in [10]; 0.477% (active) in assay [11]; 4.31% (active) in assay [12]. In addition, the growth in [13] is -43.7% (active); in [14], 7.31% (active); in assay [15] it was -57.8% (active); in assay [16], 19.1%; in [17], -68.3% (active); in assay [18], -45.2% (active). Further, the figures for the growth in assay [19] and in assay [20] were 48.4% and 1.11% (active), respectively.
As for `C=C1C(=O)O[C@H]2[C@H]1CC/C(COC(=O)CCCCCCCCC(=O)OC/C1=C/CC[C@@]3(C)O[C@H]3[C@H]3OC(=O)C(=C)[C@@H]3CC1)=C\CC[C@@]1(C)O[C@@H]21`, the growth was -37.5% (active) in assay [1]; 1.19% (active) in assay [2]; 83.9% in assay [3]; 60.2% in [4]; 27.1% in [5]; -25.9% (active) in [6]. The growth in assay [7] is -51.3% (active); in [8] it was 77.1%; in assay [9], -29.1% (active); in assay [10] it was -46.4% (active); in assay [11] it was 6.71% (active); in [12] it was 1.49% (active). Besides, the growth in [13] was -18.4% (active); in [14], -41.2% (active); in [15], -86.6% (active); in [16] it was 20.7%; in assay [17] it was 87.4%; in [18] it was -36.6% (active). For the same compound, the growth in assay [19] was 24.6%; in assay [20] it was -44.7% (active).
Take `C=C1C(=O)O[C@H]2[C@H]1CC/C(COC(=O)N1CCC[C@H]1C(=O)Nc1ccc(OC)c(C(N)=O)c1O)=C\CC[C@@]1(C)O[C@@H]21`: the growth is 79.5% in [1]; 52.8% in [2]; 90.6% in [3]; 88.6% in assay [4]; 73.9% in assay [5]; -11.2% (active) in assay [6]. For the same compound, the growth in assay [7] was -28.1% (active); in assay [8], 75.4%; in [9], 41.4%; in [10], -25.7% (active); in assay [11] it was 39.4%; in [12], 11.2%. Moreover, the growth is 27.3% in [13]; 46% in [14]; -12.7% (active) in assay [15]; 54.6% in assay [16]; 90.1% in assay [17]; -4.09% (active) in [18]. The growth in assay [19] is 25.2%; in [20] it was 36.5%.
As to `COC(=O)/C=C1\SC(=Nc2cccc(Cl)c2)N(CCc2c[nH]c3ccccc23)C1=O`, the growth in [1] was 69.9%; in [2], 101%; in assay [3], 62%; in assay [4], 41.5%; in assay [5], 51.3%; in [6], 82.4%. Further, the growth in [7] is 24.2%; in assay [8], 48%; in assay [9], 60.6%; in [10], 12.1%; in assay [11], 54.5%; in [12], 24.3%. The growth was 45.9% in assay [13]; 39.5% in assay [14]; 44.8% in assay [15]; 49.5% in [16]; 55.1% in assay [17]; 69.9% in [18]. For the same compound, the growth in [19] was 37.1%; in assay [20], 42.4%.
Turning to `Cc1ccc(C2=N[C@H]3CCC[C@@H]3N(c3ccccc3)C(C(Cl)Cl)=N2)cc1`, the growth in assay [1] is 95.5%; in [2], 107%; in assay [3], 93.3%; in assay [4], 111%; in assay [5] it was 110%; in [6] it was 107%. Moreover, the growth in assay [7] was 93%; in assay [8], 98.4%; in assay [9] it was 98.3%; in [10], 98.8%; in [11], 101%; in [12], 94.9%. The growth was 95% in assay [13]; 117% in assay [14]; 83.2% in [15]; 94.6% in assay [16]; 91.7% in assay [17]; 105% in [18]. The values for the growth in [19] and in [20] were 110% and 91.9%, respectively.
For the compound `C=C(C)[C@@H]1CC[C@]2(C(=O)OCCOCCOCC[P+](c3ccccc3)(c3ccccc3)c3ccccc3)CC[C@]3(C)[C@H](CC[C@@H]4[C@@]5(C)CC[C@H](OC(C)=O)C(C)(C)[C@@H]5CC[C@]43C)[C@@H]12`, the growth was -84.6% (active) in assay [1]; -85.3% (active) in assay [2]; -93.8% (active) in assay [3]; -84.9% (active) in assay [4]; -80.5% (active) in [5]; -87.3% (active) in [6]. Besides, the growth is -75.2% (active) in assay [7]; -88.3% (active) in assay [8]; -91.6% (active) in assay [9]; -75.7% (active) in assay [10]; -91.1% (active) in assay [11]; -74.3% (active) in assay [12]. For the same compound, the growth in assay [13] was -85.1% (active); in assay [14] it was -91.3% (active); in [15] it was -90.4% (active); in [16], -74.7% (active); in assay [17], -92% (active); in assay [18] it was -90.9% (active). In addition, the growth was -83.4% (active) in [19] and -83.1% (active) in assay [20].
For `O=C1CS/C(=N/c2nnc(-c3ccc(O)cc3)s2)N1`, the growth was 90% in [1]; 105% in assay [2]; 110% in [3]; 83.7% in assay [4]; 107% in [5]; 111% in assay [6]. The growth in assay [7] was 88.6%; in [8], 89.9%; in assay [9], 95%; in assay [10], 97.7%; in assay [11], 110%; in assay [12], 95.6%. Also, the growth in assay [13] was 101%; in assay [14], 109%; in assay [15] it was 125%; in [16], 108%; in assay [17] it was 93.9%; in assay [18] it was 102%. Further, the figures for the growth in assay [19] and in assay [20] were 100% and 103%, respectively.
In the case of `COc1ccc2c(c1)/C(=C1\S/C(=N/c3nnc(C)s3)NC1=O)C(=O)N2Cc1ccc(Cl)cc1`, the growth is 34.5% in [1]; 56.5% in [2]; 49.9% in assay [3]; 66.8% in [4]; 8.75% (active) in [5]; 26% in [6]. Besides, the growth in assay [7] is 45.8%; in assay [8], 36.2%; in assay [9], 49.2%; in [10], 79.9%; in [11], 52.4%; in assay [12], 38.3%. In addition, the growth in assay [13] is 72.5%; in assay [14], 89.5%; in assay [15], 75.8%; in assay [16], 46%; in [17], 14.9%; in assay [18], 48.7%. In addition, the growth is 83.6% in assay [19] and 45.6% in assay [20].

Source of the values: PubChem BioAssay (NCI).
